Data from paper PMC5700166.

How the values were obtained:
Assay in all cases: protein-binding microarray (PBM); PBM: ~300 nM protein, 6 mM HEPES pH 7.8, 80 mM KCl, 0.5 mM EDTA, 0.5 mM EGTA, 6% glycerol, 35 ng/ul poly-dIdC, 1% milk, 1 h, room temperature; Ap Aiptasia and Nv Nematostella (sea anemones) / Co Capsaspora / Aq Amphimedon (sponge) / Dm Drosophila / Hu human; RHD is the Rel homology domain; high values mean tight binding
Details in all cases: dsDNA, one strand shown
[1] = target: T1, GST-Ap-NF-kB RHD (Exaiptasia pallida (Aiptasia), UniProt A0A913YAJ5 2-422)
T1 sequence: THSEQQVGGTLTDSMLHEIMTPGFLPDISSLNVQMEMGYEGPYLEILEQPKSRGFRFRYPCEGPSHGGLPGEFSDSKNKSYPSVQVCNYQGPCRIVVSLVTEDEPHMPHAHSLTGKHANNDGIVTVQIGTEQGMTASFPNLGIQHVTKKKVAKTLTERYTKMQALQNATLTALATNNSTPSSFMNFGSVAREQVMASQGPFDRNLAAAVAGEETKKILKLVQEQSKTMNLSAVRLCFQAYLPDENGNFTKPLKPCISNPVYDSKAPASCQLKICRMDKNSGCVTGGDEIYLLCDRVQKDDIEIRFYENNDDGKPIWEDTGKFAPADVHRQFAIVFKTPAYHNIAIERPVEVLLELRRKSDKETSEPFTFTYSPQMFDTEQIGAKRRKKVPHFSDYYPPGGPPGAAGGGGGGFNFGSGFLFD

[2] = target: T2, GST-Nv-NF-kB (Cys allele) (Nematostella vectensis, UniProt E5G601 2-411)
T2 sequence: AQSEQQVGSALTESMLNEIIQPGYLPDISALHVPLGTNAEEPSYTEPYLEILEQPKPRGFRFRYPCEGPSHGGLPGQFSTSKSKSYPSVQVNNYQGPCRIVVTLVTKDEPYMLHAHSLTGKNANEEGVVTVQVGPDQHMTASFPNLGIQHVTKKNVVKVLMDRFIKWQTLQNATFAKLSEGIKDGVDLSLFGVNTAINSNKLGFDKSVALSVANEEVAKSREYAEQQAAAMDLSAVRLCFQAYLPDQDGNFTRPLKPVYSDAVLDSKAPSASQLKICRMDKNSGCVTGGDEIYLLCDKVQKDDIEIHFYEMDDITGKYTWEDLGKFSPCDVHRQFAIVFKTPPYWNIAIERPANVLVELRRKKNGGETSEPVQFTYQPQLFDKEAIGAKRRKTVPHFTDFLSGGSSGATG

[3] = target: T3, GST-Co-NF-kB (Capsaspora owczarzaki, UniProt F1ARL5 200-546)
T3 sequence: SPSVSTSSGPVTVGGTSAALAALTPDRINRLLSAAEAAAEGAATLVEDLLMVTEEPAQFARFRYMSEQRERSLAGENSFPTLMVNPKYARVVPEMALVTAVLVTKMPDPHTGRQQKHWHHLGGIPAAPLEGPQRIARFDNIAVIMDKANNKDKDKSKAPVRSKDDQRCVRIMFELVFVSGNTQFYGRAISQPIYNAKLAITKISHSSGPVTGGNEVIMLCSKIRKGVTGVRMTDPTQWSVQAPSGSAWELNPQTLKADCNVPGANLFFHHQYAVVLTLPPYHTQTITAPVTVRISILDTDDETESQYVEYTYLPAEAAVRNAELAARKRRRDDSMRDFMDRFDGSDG

[4] = target: T4, GST-Dm-Relish (Drosophila melanogaster, UniProt Q94527 99-473)
T4 sequence: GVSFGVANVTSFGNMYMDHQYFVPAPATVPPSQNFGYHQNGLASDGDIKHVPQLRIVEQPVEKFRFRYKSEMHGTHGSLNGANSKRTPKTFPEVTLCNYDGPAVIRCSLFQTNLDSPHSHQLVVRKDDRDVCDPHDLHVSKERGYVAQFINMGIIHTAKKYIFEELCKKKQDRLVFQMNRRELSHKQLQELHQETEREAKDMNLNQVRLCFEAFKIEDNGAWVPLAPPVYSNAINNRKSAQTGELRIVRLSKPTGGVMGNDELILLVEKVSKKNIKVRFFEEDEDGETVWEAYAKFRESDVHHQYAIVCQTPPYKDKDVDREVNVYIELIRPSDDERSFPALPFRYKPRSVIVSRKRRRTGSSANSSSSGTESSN

[5] = target: T5, GST-Aq-NF-kB (Amphimedon queenslandica, UniProt A9Y5G7 2-389)
T5 sequence: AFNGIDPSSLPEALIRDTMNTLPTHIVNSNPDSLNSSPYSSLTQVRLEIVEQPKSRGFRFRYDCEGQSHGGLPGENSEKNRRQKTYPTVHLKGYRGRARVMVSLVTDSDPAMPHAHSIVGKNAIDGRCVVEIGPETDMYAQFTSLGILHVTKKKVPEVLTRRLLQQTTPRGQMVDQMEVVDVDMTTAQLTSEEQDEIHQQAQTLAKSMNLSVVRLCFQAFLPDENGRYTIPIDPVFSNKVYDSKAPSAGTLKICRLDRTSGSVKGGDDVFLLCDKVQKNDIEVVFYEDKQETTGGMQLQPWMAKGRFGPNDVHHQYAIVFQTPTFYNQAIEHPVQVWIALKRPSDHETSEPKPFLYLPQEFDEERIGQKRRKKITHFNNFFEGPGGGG

Row | Sequence | binding signal [1] | binding signal [2] | binding signal [3] | binding signal [4] | binding signal [5]
1 | CCGATTAACATCAAATAAATCCCTGATGTTAATCGGGTCTTGATTCGCTTGACGCTGCTG | 3.07 z-score | 4.02 z-score | 1.92 z-score | 5.66 z-score | 5.06 z-score
2 | CCGATTAACATCACATTATCCCCTGATGTTAATCGGGTCTTGATTCGCTTGACGCTGCTG | 4.81 z-score | 5.05 z-score | 4.75 z-score | 2.4 z-score | 3.81 z-score
3 | CCGATTAACATCAGGAACCCCCATGATGTTAATCGGGTCTTGATTCGCTTGACGCTGCTG | 7.5 z-score | 5 z-score | 2.67 z-score | 9.25 z-score | 5.35 z-score
4 | CCGATTAACATCACGTCCCCCCCTGATGTTAATCGGGTCTTGATTCGCTTGACGCTGCTG | 6.32 z-score | 4.27 z-score | 5.34 z-score | 4.38 z-score | 4.49 z-score
5 | CCGATTAACATCAGGGGCTACCCTGATGTTAATCGGGTCTTGATTCGCTTGACGCTGCTG | 4.03 z-score | 3.47 z-score | 1.76 z-score | 3.48 z-score | 6.2 z-score
6 | CCGATTAACATCACGGATTTCCCTGATGTTAATCGGGTCTTGATTCGCTTGACGCTGCTG | 3.73 z-score | 5.2 z-score | 3.28 z-score | 5.3 z-score | 5.69 z-score
7 | CCGATTAACATCAGGGTATTTACTGATGTTAATCGGGTCTTGATTCGCTTGACGCTGCTG | 3.45 z-score | 5.05 z-score | 1.4 z-score | 7.1 z-score | 6.01 z-score
8 | CCGATTAACATCACGGAACTCCCTGATGTTAATCGGGTCTTGATTCGCTTGACGCTGCTG | 3 z-score | 3.34 z-score | 1.42 z-score | 4.06 z-score | 4.43 z-score
9 | CCGATTAACATCAGGGGGGGCACTGATGTTAATCGGGTCTTGATTCGCTTGACGCTGCTG | 4.77 z-score | 3.1 z-score | 4.2 z-score | 4.97 z-score | 4.76 z-score
10 | CCGATTAACATCAAGGGGGGAGATGATGTTAATCGGGTCTTGATTCGCTTGACGCTGCTG | 5.84 z-score | 5.1 z-score | 6.56 z-score | 2.93 z-score | 4.98 z-score
